The list is not random: actives were taken first. Their share in the collection is about 15%.
SARS PLpro yeast = qHTS of Yeast-based Assay for SARS-CoV PLP; S. cerevisiae expressing SARS-CoV PLpro, growth rescue; Potency, µM (titrated, usually from 32.9 µM), actives largely listed as activators; hit rate 0.19% among 330,000; AID 485353, 2010; calls by dose curve; further: nearly all actives have a fitted effect of over 55% in size
Pf growth 96h = Primary qHTS for delayed death inhibitors of the malarial parasite plastid, 96 hour incubation; P. falciparum luciferase reporter growth, 96 h; Potency, µM (doses to about 28.7 µM), most hits filed as inhibitors; hit rate 6.9% among 320,000
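Two-generation exposure (96 h) targets delayed-death phenotype. Reporter parasites carrying integrated firefly luciferase, in red cells at 2% hematocrit and 0.05% parasitemia final, kept at 37 C, 5% CO2; luminescence loss indicates inhibition.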
HCV inh = qHTS Assay for Inhibitors of Hepatitis C Virus (HCV); AID 651820, 2012; hit rate 3.4% among 340,000; Potency, µM (titrated, usually from 41.8 µM), usual class: inhibitors; Huh7.5.1 HCVcc-Cre infection, luciferase reporter, 44 h
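Luciferase read-out (15 sec integration) after a 15 min room-temperature substrate step quantifies HCVcc-Cre infection. Cells, 1,000 per well, had compound added 4 h post-plating, then virus at ~0.5 moi, and were cultured 44 h.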
HCMV inh = qHTS Assay for inhibitors of the human cytomegalovirus (HCMV); hit rate 4.5% among 410,000; activity change, negative = inhibition, % at 57.5 µM; HFF cells, HCMV-luciferase reporter, 72 h; active compounds read low; in the data active means activity change below about -60%; inconclusive means no clear call, values can overlap the other calls; inactive means above about -39%
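Inhibition of viral replication was scored as loss of reporter luminescence in HFFs infected with HCMV-luciferase (MOI 1 PFU/cell) for 72 h; compounds tested at 2 doses, normalized to buffer and Salinomycin controls.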
Pf growth 48h = Primary qHTS for delayed death inhibitors of the malarial parasite plastid, 48 hour incubation; hit rate 5.9% among 310,000; Potency, µM (highest dose often 28.7 µM), usual class: inhibitors; P. falciparum luciferase growth in erythrocytes, 48 h; AID 504832, 2011
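Luciferase-expressing P. falciparum in infected erythrocytes (2% hematocrit, 0.1% parasitemia final) in RPMI 1640/0.5% Albumax were exposed to compound for 48 hours at 37 C, 5% CO2; growth read as luminescence.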
Sm TGR block = qHTS Assay for the Inhibitors of Schistosoma Mansoni Peroxiredoxins; Schistosoma mansoni thioredoxin glutathione reductase (TGR), Q962Y6; purified TGR, DTNB reduction, TNB absorbance 405 nm; Potency, µM (top dose mostly 114 µM), most hits filed as inhibitors; hit rate 3% among 360,000; AID 485364, 2010; further: nearly all actives have a fitted effect of over 60% in size
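First, TGR (20 nM dispensed) and NADPH were mixed with compound. Second, a 15 min room-temperature incubation followed. Third, further NADPH and then DTNB were added to start the reaction. Finally, TNB absorbance was monitored kinetically.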
Of the large screens only hits and unclear results are named; the others gave an inactive call. Unless noted, the call rests on the fitted dose curve; in most records, active means well fitted curve in the direction sought with a large enough effect; inconclusive means small, poorly fitted or top-dose-only effect, or another doubt; inactive means no such curve, though single readings can be large; an effect the other way counts as inactive or inconclusive.

C[C@H](O)[C@@H]1C(=O)N2CCc3c([nH]c4ccccc34)[C@@H]2C[C@@H]1N(C)S(=O)(=O)c1ccccc1	none (no result: SARS PLpro yeast, Pf growth 96h, HCV inh, Pf growth 48h, Sm TGR block)
Cc1cc2nc(CCN(C(=S)NCC3CCCO3)C3CCCC3)[nH]c2cc1C (stereo unspecified)	Pf growth 96h inconclusive, HCV inh 11µM, HCMV inh -63
Cc1ccc(N2CCN(c3ccc(C)cc3)C(CC(=O)O)C2=O)cc1 (stereo unspecified)	Pf growth 96h inconclusive, Pf growth 48h 12µM
O=C(Nc1nc2ccccc2n1CCOc1ccccc1)c1ccco1	Pf growth 96h 2.9µM, HCV inh inconclusive, Pf growth 48h 2.9µM
CCc1cc(=O)oc2cc(C)cc(OC(C)C(=O)NCc3cccnc3)c12 (stereo unspecified)	Pf growth 96h inconclusive, Pf growth 48h inconclusive
CO/N=C(/C(=O)N[C@@H]1C(=O)N2C(C(=O)O)=C(CSc3nc(C)c(CC(=O)O)s3)CS[C@H]12)c1csc(N)n1	none (no result: SARS PLpro yeast, HCV inh, HCMV inh, Sm TGR block)
O=C(NNS(=O)(=O)c1ccc(F)cc1)c1ccc(O)cc1	Pf growth 96h 10µM
COc1ccc(N2CCN(C(=O)c3ccccc3N(C)S(=O)(=O)c3ccc(C)cc3)CC2)cc1	Pf growth 96h 10µM, Pf growth 48h inconclusive (no result: HCV inh)
Cc1c(OC(C)C(=O)NCc2ccncc2)ccc2c3c(c(=O)oc12)CCCC3 (stereo unspecified)	Pf growth 96h 9.3µM, HCV inh inconclusive, HCMV inh inconclusive, Pf growth 48h inconclusive
CO/N=C(/C(=O)N[C@@H]1C(=O)N2C(C(=O)O)=C(COC(N)=O)CS[C@H]12)c1ccco1	Pf growth 96h 17µM, Pf growth 48h 15µM (no result: SARS PLpro yeast, HCV inh, HCMV inh, Sm TGR block)
O=C(CCc1nnc(CCc2ccccc2)o1)NC(c1cccnc1)C(F)(F)F (stereo unspecified)	none
O=C(Cc1ccccc1)N/N=C/c1cccs1	none
COc1ccc(OC)c(NC(=O)COc2coc(CN3CCCc4ccccc43)cc2=O)c1	Pf growth 96h inconclusive, HCV inh inconclusive, HCMV inh inconclusive, Pf growth 48h 10µM
CCOC(=O)C(C(=O)OCC)C1OC(=O)c2cc3c(cc21)C(=O)OC3C(C(=O)OCC)C(=O)OCC (stereo unspecified)	Sm TGR block inconclusive
COc1ccc(NC(=O)CSc2nnc(-c3ccccc3C)n2C)cc1	HCMV inh -67, Pf growth 48h inconclusive
Nn1c(COc2ccccc2F)nnc1SCC(=O)NC1CCS(=O)(=O)C1 (stereo unspecified)	none
CN(C)CC1CCC/C(=C\c2ccc(OC(=O)c3ccc(Cl)cc3)cc2)C1=O (stereo unspecified)	HCV inh 11µM, HCMV inh -97 (no result: SARS PLpro yeast, Pf growth 96h, Pf growth 48h, Sm TGR block)
O=C(COc1ccc(Cl)cc1)Nc1ncc([N+](=O)[O-])s1	HCV inh inconclusive, HCMV inh -61
O=C(C1=C(O)C(=O)N(CC2CCCO2)C1c1cccc(Cl)c1)c1ccco1 (stereo unspecified)	none
Cc1ccnn1CC(=O)N/N=C/c1ccc([N+](=O)[O-])s1	Pf growth 96h 7.4µM, HCV inh inconclusive, HCMV inh inconclusive, Pf growth 48h inconclusive
COc1ccc(C2C3=C(N=C4SCC(=O)N42)c2ccccc2CC3)cc1OC (stereo unspecified)	Pf growth 48h 2.3µM
CC(C)/C(C=O)=C(/NC1CCCCC1)c1ccccc1	none (no result: SARS PLpro yeast, Pf growth 96h, Pf growth 48h, Sm TGR block)
COc1ccc(CC(=O)N(C)Cc2ccc(Cl)cc2)cc1S(=O)(=O)N1CCOCC1	Pf growth 96h inconclusive, Pf growth 48h inconclusive
COc1cc(OC)c2ccc(=O)oc2c1C(CC(=O)N1CCCC1)c1ccc2c(c1)OCO2 (stereo unspecified)	Pf growth 96h inconclusive, Pf growth 48h 9.3µM
CC(C)c1ccccc1-n1c(SCC(=O)N2CCN(c3ccccc3)CC2)nnc1-c1cccnc1	Pf growth 96h 8.28µM, Pf growth 48h inconclusive
COc1ccc(S(=O)(=O)NCc2ccncc2)cc1OC	SARS PLpro yeast inconclusive, HCV inh inconclusive, HCMV inh -65
C/C=C/C(=O)N1CC2(CC(c3cccc(NC(=O)COc4ccc(Cl)cc4)c3)=NO2)C[C@@H]1C(N)=O (stereo partly specified)	Pf growth 96h 5.22µM, Pf growth 48h 13.1µM
CCOC(=O)C1=CN(Cc2ccco2)S(=O)(=O)N(C)C1c1ccc2ccccc2c1 (stereo unspecified)	HCV inh inconclusive (no result: Pf growth 96h, Pf growth 48h, Sm TGR block)
CCOc1cc(S(=O)(=O)NCc2cccs2)ccc1Cl	Pf growth 96h inconclusive
Cc1ccc(N2CC(C(N)=O)CC2=O)cc1 (stereo unspecified)	none
COc1ccc(N(C)S(=O)(=O)c2cccc(C(=O)N3CCN(c4ccccc4)CC3)c2)cc1	Pf growth 96h inconclusive, HCV inh inconclusive, Pf growth 48h 10µM
COC(=O)C1CN(C#N)N(c2ccc(Cl)cc2)C12c1ccccc1-c1ccccc12 (stereo unspecified)	HCV inh 4µM, Pf growth 48h 3.3µM, Sm TGR block 5.6µM (no result: HCMV inh)
C#CCOCCOCCOCCNc1nc(N2CCN(C(=O)CCCCCCCCCCNC(=O)[C@@H](CCC(=O)O)n3cc(CCCCCN)nn3)CC2)nc(N2CCN(C(=O)CCCCCCCCCCNC(=O)[C@@H](CCC(=O)O)n3cc(CCCCCN)nn3)CC2)n1	Pf growth 96h inconclusive, HCMV inh inconclusive, Pf growth 48h 2.94µM, Sm TGR block inconclusive
CCCC(=O)NC(c1ccc(Cl)cc1)c1ccc2cccnc2c1O (stereo unspecified)	HCV inh 1.8µM, HCMV inh -100, Pf growth 48h inconclusive
Clc1ccc(OCCCc2nc(-c3ccncc3)no2)c(Cl)c1	none
COc1ccc(N(C)S(=O)(=O)c2cccc(C(=O)NCc3ccc4c(c3)OCO4)c2)cc1	HCV inh inconclusive
C[C@H](N[C@@H](C)COc1ccccc1)[C@H](O)c1ccc(O)cc1	none (no result: SARS PLpro yeast, HCV inh, HCMV inh, Sm TGR block)
CN(C)c1ccc(-c2nn3c(-c4cccnc4)nnc3s2)cc1	Pf growth 48h inconclusive (no result: HCMV inh)
O=C(O)CCC1OC(=O)C(O)=C1c1ccccc1 (stereo unspecified)	Pf growth 96h inconclusive, Sm TGR block inconclusive
NC(=O)c1ccsc1NC(=O)CSc1nnc(NC2CC2)s1	none (no result: Pf growth 96h, Pf growth 48h, Sm TGR block)
CCC(=O)N1CC2(CC(c3cccc(NC(=O)COc4ccc(Cl)cc4)c3)=NO2)C[C@@H]1C(N)=O (stereo partly specified)	Pf growth 96h inconclusive, Pf growth 48h inconclusive (no result: HCV inh, HCMV inh)
